This note sets out measurements from PubChem BioAssay (NCATS).

Several values for one entry are separate records, joined by “and”; a condition that tells them apart may be missing. Equal entries are not always repeated. Results filed as inconclusive are left out. Activity calls are given as the source filed them. Unless noted, calls come from the whole dose curve; as a rule, active = well fitted curve in the direction sought with a large enough effect; inconclusive = small, poorly fitted or top-dose-only effect, or another doubt; inactive = no such curve, though single readings can be large; an effect the other way counts as inactive or inconclusive.

Experiment [1] is described as follows: Cell Viability - Hek293 (AID 427;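 active = compounds whose dose-response curve shows a full or clear partial loss of cell viability, called from curve shape rather than a numeric limit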;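 note: potency is the fitted concentration of half-maximal effect; cells exposed to compound for 40 hours at 37 °C before reading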). Particulars: qHTS. The method in brief: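 HEK293 cells in complete medium were exposed to compound for 40 hr at 37 °C, then cellular ATP was read by CellTiter-Glo luminescence. Data were normalized to DMSO (basal) and 100 uM tamoxifen (100% inhibition), and AC50 came from Hill fits.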
A general note: qHTS replaces the single test concentration by a dilution series.

In experiment [2] the target is Mitogen-activated protein kinase 10 (Mus musculus) (UniProt Q61831). The experiment in a line: JNK3 AlphaScreen Assay (AID 530; active = well fitted curve in either direction with a large enough effect, not every such curve was filed as active;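 note: kinase came from lysate of stimulated human HepG2 cells; signal reports phosphorylation of biotinylated GST-cJun 1-79 at Ser73 with 10 µM ATP; % is set by controls: 0 for no effect and ±100 for the full control effect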). Particulars: JNK3 lysate, c-Jun phosphorylation; series mostly up to 57.1 µM. The method in brief:
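Inhibitors reduce antibody binding to phosphorylated biotin-cJun, lowering AlphaScreen luminescence. Lysates from HepG2 cells pre-activated by IL-1beta plus TNF-alpha supplied JNK3; compounds were titrated.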
For orientation: In Alpha technology, singlet oxygen from a donor bead excites a nearby acceptor bead.

Experiment [3] in a line: Cell Viability - HUV-EC-C (AID 542). Note: % is set by controls: 0 for no effect and ±100 for the full control effect; nearly all actives have a fitted effect of over 35% in size. Particulars: HUV-EC-C endothelial cell viability, qHTS; series mostly up to 92.2 µM. The method in brief: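 qHTS cytotoxicity: HUV-EC-C, 1000 cells/well, 5 hr settle, compound 40 hr 37 °C, CellTiter-Glo, luminescence. AC50 via Hill equation.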
A short description of experiment [4]: Cellular Toxicity (caspase-3) HepG2 (AID 654).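 Note: cells exposed to compound for 16 hours before reading.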 The settings on record: HepG2 caspase-3 activation, luminescence, 0% = DMSO only, 100% = tamoxifen; series mostly up to 92.2 µM. The method in brief: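 Cells plated 5 hr at 37 °C, compound added, incubated 16 hr at 37 °C. Caspase-Glo 3/7 reagent followed, 20 min at room temperature, then luminescence read. Activation scored as signal increase; AC50 from Hill fit.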

Experiment [5] can be described thus: Cellular Toxicity (caspase-3) BJ (AID 658). The settings on record: BJ fibroblasts, luminescence, normalized: DMSO 0%, staurosporine 100%; series mostly up to 91.7 µM. The method in brief: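 Luminescent aminoluciferin-substrate cleavage reports caspase 3/7 activity in normal human BJ fibroblasts after 16 hr compound exposure at 37 °C. Normalized to DMSO (basal) and 10 uM staurosporine (100%); AC50 from Hill fit of concentration-response.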

Experiment [6] can be described thus: MultiTox-Fluor Cytotoxicity Assay - LYMP1-002 - Live Cells (AID 955). Note: % is set by controls: 0 for no effect and ±100 for the full control effect. Particulars: LYMP1-002 lymphoblastoid live-cell protease fluorescence viability; series mostly up to 46.1 µM. The method in brief: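 Read-out is live-cell protease activity (cell-permeant GF-AFC substrate, fluorescence Ex/Em=405/510), where a decrease indicates acute toxicity. Human lymphoblastoid cells were treated 16 hours at 37 C in a concentration series, and AC50 values came from standard Hill modelling.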

The nature of experiment [7]: MultiTox-Fluor Cytotoxicity Assay - LYMP1-003 - Dead Cells (AID 961).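 Note: 0% = DMSO and 100% = tetraoctylammonium bromide; nearly all actives have a fitted effect of over 70% in size.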 The settings on record: LYMP1-003 lymphoblastoid cells, dead-cell protease fluorescence; series mostly up to 92.2 µM. The method in brief:
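LYMP1-003 human lymphoblastoid cells (2500/well) exposed to compound 16 h at 37 C in complete medium; dead-cell protease read with bis-AAF-R110 fluorescence (Ex/Em 485/520) after 60 min at room temperature. Normalized to DMSO and 15 uM tetraoctylammonium bromide; AC50 from Hill fit.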

Experiment [8] is described as follows: Cell Viability - LYMP1-003 - Assay at 24 hr (AID 963).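 Note: plate controls were DMSO only for no effect and tetraoctylammonium bromide positive control for full effect.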 The settings on record: LYMP1-003 lymphoblastoid cell viability; series mostly up to 92.2 µM. The method in brief:
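Cells seeded at 2500/well, 5 hr at 37 C; compounds added; 24 hr at 37 C; CellTiter-Glo added, 30 min room temperature; luminescence read. Decrease in ATP taken as cytotoxicity, AC50 from Hill modelling.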

The nature of experiment [9]: Cell Viability - LYMP2-005 (AID 967).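 Note: plate controls were DMSO only for no effect and 92 µM tetraoctylammonium bromide control for full effect.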 The settings on record: LYMP2-005 lymphoblastoid cell viability; series mostly up to 92.2 µM. The method in brief:
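CellTiter-Glo luminescence (cellular ATP) read-out; LYMP2-005 lymphoblastoid cells, 2500/well, 5 h pre-incubation, then 24 h compound exposure at 37 C in complete medium. Tetraoctylammonium bromide positive control; AC50 by standard Hill fit.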

Experiment [10] is described as follows: Cell Viability - LYMP2-013 (AID 970).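 Note: 0% = DMSO only and full inhibition = tetraoctylammonium bromide control; nearly all actives have a fitted effect of over 55% in size.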 The settings on record: LYMP2-013 lymphoblastoid cells viability; series mostly up to 92.2 µM. The method in brief:
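qHTS; 2500 lymphoblastoid cells/well; 5 hr 37 C settle; cpd 24 hr 37 C; CellTiter-Glo, 30 min RT; luminescence. AC50 = Hill fit.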

A short description of experiment [11]: Cell Viability - LYMP2-015 (AID 971).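 Note: 0% = DMSO only and full effect = 92 µM tetraoctylammonium bromide; nearly all actives have a fitted effect of over 55% in size.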 The settings on record: LYMP2-015 lymphoblastoid cell viability; series mostly up to 92.2 µM. The method in brief:
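Luminescent ATP read-out (CellTiter-Glo) served as the viability measure after lymphoblastoid cells were exposed to compounds for 24 hours at 37 C. Concentration-response data were fitted with the Hill equation to give AC50.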

Experiment [12] is described as follows: Cell Viability - LYMP2-017 (AID 972). Note: % is set by controls: 0 for no effect and ±100 for the full control effect; nearly all actives have a fitted effect of over 55% in size. Particulars: LYMP2-017 lymphoblastoid cell viability; series mostly up to 92.2 µM. The method in brief: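 2500 cells/well, 5 h 37 C; cpd 24 h 37 C in complete medium; CellTiter-Glo, 30 min RT; luminescence (ATP). AC50 via Hill fit, qHTS.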
A short description of experiment [13]: Cell Viability - LYMP2-019 (AID 973).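 Note: 0% = DMSO alone and full effect = 92 µM tetraoctylammonium bromide; nearly all actives have a fitted effect of over 55% in size.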 The settings on record: LYMP2-019 lymphoblastoid cell line viability; series mostly up to 92.2 µM. The method in brief: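 Luminescent ATP read-out (CellTiter-Glo, 30 min room temperature) served as the viability measure after 24 hr treatment of lymphoblastoid cells at 37 C. Concentration-response data were fitted to the Hill equation for AC50.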

The nature of experiment [14]: Cell Viability - LYMP2-007 (AID 979).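 Note: cells exposed to compound for 24 h before reading; 0% = DMSO only and the negative end = 92 µM tetraoctylammonium bromide; nearly all actives have a fitted effect of over 60% in size.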 The settings on record: LYMP2-007 lymphoblastoid cell viability; series mostly up to 92.2 µM. The method in brief:
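Luminescent ATP signal (CellTiter-Glo) serves as the viability read-out after 24 hr compound treatment of lymphoblastoid cells in complete medium at 37 C. Concentration-response data were fitted to the Hill equation to give AC50 values.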

Experiment [15] is described as follows: Cell Viability - LYMP2-024 (AID 988).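 Note: plate controls were DMSO only for no effect and 92 µM tetraoctylammonium bromide for full effect; nearly all actives have a fitted effect of over 60% in size.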 Particulars: LYMP2-024 lymphoblastoid cell viability; series mostly up to 92.2 µM. The method in brief:
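Steps: seed 2500 cells/well, 5 hr 37 C; add compound, 24 hr 37 C; add CellTiter-Glo, 30 min room temperature; read luminescence. AC50 derived by Hill modelling of concentration-dependent ATP loss.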

Experiment [16] has as its target Vitamin D3 receptor (Homo sapiens) (UniProt P11473). The experiment in a line: qHTS assay for small molecule agonists of vitamin D receptor signaling (AID 588543; calls by dose curve;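 note: 0% = DMSO basal and 100% = reference agonist control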). Particulars: HEK293T VDR-UAS-bla, beta-lactamase ratio, 16 h; series mostly up to 76.8 µM. The method in brief: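 GeneBLAzer VDR-UAS-bla HEK293T cells in 2% charcoal-stripped FBS medium were dosed with compound titrations for 16 h at 37 °C; CCF4 β-lactamase readout (405 nm ex, 460/530 nm em). EC50 and efficacy from Hill fits, normalized to 50 nM calcitriol (100%) and DMSO (0%).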

The target of experiment [17] is Thyroid hormone receptor beta (Homo sapiens) (UniProt P10828). The experiment in a line: qHTS assay for small molecule agonists of thyroid hormone receptor beta signaling (AID 588545; calls by dose curve;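 note: 0% = DMSO only and 100% = 10 nM T3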). The settings on record: TR-UAS-bla GripTite HEK 293, beta-lactamase ratio, agonist mode, 18 h; series mostly up to 76.7 µM. The method in brief:
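Efficacy and EC50 values derive from Hill fits of qHTS titration data, normalized to 10 nM T3 and DMSO-only wells. HEK 293 reporter cells were stimulated for 18 hrs at 37 C, with beta-lactamase activity measured by CCF4 fluorescence.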

A short description of experiment [18]: qHTS assay for small molecule antagonists of retinoid X receptor alpha signaling (AID 588546).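 Note: cells stimulated with 9-cis-retinoic acid as agonist; % is set by controls: 0 for no effect and ±100 for the full control effect.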 The settings on record: HEK293T RXRa-UAS-bla, beta-lactamase ratio, antagonist mode; measured here: W530 green channel, cytotoxicity proxy. The method in brief: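 Beta-lactamase reporter inhibition, read as CCF4 fluorescence ratio (ex 405, em 460/530 nm) after 2 h at RT. HEK293T UAS-bla cells, 2500/well, were stimulated with 9-cis-RA at 500 or 100 nM final alongside test compound for 18 h at 37 C.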

The nature of experiment [19]: qHTS assay for small molecule activators of the p53 signaling pathway (AID 651743; active = well fitted activation curve with a large enough effect in the signal ratio, not every such curve was filed as active; the % refers to the signal ratio; note: % of control where 0% means no effect). The settings on record: HCT-116 p53RE-bla, beta-lactamase FRET ratio, 16 h; activation: stronger effect = higher value. The method in brief: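 Cell-based beta-lactamase reporter (p53 response elements, HCT-116 background). After a 5-hour preincubation, cells received compound for 16 hours at 37 C; substrate development ran 2 hours at room temperature.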

The nature of experiment [20]: Cell Viability - LYMP2-023 (AID 975). Particulars: LYMP2-023 lymphoblastoid cell viability; series mostly up to 92.2 µM. The method in brief:
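2500 cells/well, 5 hr 37 C; cpd 24 hr 37 C; CellTiter-Glo, 30 min RT; luminescence. qHTS conc-response, Hill fit -> AC50. Pos ctrl tetraoctylammonium bromide.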

Thyroid hormone receptor beta (Homo sapiens), sequence (P10828 whole entry, looked up): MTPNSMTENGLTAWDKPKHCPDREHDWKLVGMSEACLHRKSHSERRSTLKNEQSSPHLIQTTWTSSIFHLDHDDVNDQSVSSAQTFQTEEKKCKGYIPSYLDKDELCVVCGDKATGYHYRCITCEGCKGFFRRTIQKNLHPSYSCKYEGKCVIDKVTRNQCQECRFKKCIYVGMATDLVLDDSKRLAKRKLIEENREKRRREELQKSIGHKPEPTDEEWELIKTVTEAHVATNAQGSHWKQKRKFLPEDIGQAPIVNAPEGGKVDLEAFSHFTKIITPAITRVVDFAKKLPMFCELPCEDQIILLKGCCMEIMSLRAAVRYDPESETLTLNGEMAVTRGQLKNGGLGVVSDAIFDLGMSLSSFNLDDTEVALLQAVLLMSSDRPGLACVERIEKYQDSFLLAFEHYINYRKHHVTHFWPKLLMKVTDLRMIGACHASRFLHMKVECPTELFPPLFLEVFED
Vitamin D3 receptor (Homo sapiens), sequence (P11473 whole entry, looked up): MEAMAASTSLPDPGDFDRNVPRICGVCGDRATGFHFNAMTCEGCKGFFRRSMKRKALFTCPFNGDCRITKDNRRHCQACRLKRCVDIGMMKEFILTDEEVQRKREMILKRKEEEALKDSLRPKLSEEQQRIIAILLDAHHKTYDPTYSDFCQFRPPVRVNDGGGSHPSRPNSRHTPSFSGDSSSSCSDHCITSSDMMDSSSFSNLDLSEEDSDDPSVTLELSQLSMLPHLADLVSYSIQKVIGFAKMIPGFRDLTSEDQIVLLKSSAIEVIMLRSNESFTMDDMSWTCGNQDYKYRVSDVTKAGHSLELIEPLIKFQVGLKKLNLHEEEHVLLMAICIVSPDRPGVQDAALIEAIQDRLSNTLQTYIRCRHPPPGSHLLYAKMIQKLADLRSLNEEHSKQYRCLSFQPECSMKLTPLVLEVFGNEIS

As for `CN(C)C(=O)Nc1cccc(C(F)(F)F)c1`, the Potency in experiment [1] is > 92 µM (inactive). For the same compound, the Potency result in experiment [2], in [3], in experiment [7], in [9], in experiment [10] and in experiment [11] was “inactive” each time. In addition, the Potency entry in [12], in [13], in [14], in [15] and in [17] was “inactive” in each case. Besides, the call in experiment [4], in experiment [5], in [6], in experiment [8] and in experiment [16] was inactive. Besides, the max response in experiment [18] was -7% and -2.56%. The activation in experiment [19] was 0.966% (inactive) and 0.726% (inactive).
`N#CC(Cl)(Cl)Cl`: the Potency in experiment [1] is > 92 µM (inactive). For the same compound, the Potency entry in experiment [2], in [3], in experiment [7], in experiment [9], in experiment [10] and in experiment [11] was “inactive” in each case. In addition, the Potency result in [12], in [13], in experiment [14], in [15] and in [17] was “inactive” in each case. Further, the result in [4], in experiment [5], in [6] and in experiment [8] was inactive. Also, in experiment [18], the max response is -17.2%.
For the compound `Cc1ccc(N)c(C)c1`, the Potency in experiment [1] was > 92 µM (inactive). Moreover, the Potency result in experiment [2], in [3], in [7], in experiment [9], in experiment [10] and in experiment [11] was “inactive” throughout. Further, the Potency entry in [12], in [13], in experiment [20], in experiment [14], in [15] and in experiment [17] was “inactive” each time. The outcome in experiment [4], in experiment [5], in experiment [6], in [8] and in [16] was inactive. In [18], the max response turned out to be 1.29%.
As for `ClCC(Br)CBr` (stereo not drawn), the Potency in [1] was > 92 µM (inactive). Further, the Potency entry in experiment [2], in experiment [3], in [7], in experiment [9], in [10] and in experiment [11] was “inactive” in each case. The Potency entry in experiment [12], in experiment [13], in [20], in experiment [14], in [15] and in experiment [17] was “inactive” throughout. Further, the outcome in [4], in [5], in experiment [6] and in [16] was inactive. In experiment [18], the max response was -1.84%. For the same compound, in experiment [19], the activation was -3.3% (inactive).
Take `c1ccc(Nc2ccc(Nc3ccccc3)cc2)cc1`: the Potency in experiment [1] is > 92 µM (inactive). Also, the Potency result in experiment [3], in [7], in experiment [9], in [10], in [11] and in [12] was “inactive” in each case. Moreover, the Potency entry in [13], in [20], in experiment [14] and in [17] was “inactive” throughout. The compound was called inactive in experiment [4], in experiment [5], in [6] and in experiment [16]. In experiment [18], the max response is -12.1%.
`Nc1c(Br)cc([N+](=O)[O-])cc1[N+](=O)[O-]`: the Potency in experiment [1] is > 92 µM (inactive). Also, the Potency entry in experiment [2], in experiment [3], in [7], in [9], in [10] and in experiment [11] was “inactive” each time. Also, the Potency entry in experiment [12], in experiment [13], in experiment [20], in experiment [14] and in [17] was “inactive” each time. The compound was classed as inactive in experiment [4], in experiment [5], in experiment [6], in experiment [8] and in [16]. Moreover, the activation in experiment [19] was -4.7% (inactive).
